This is a sample that favours compounds with a hit; in the whole collection about 21% have one here.
Shiga inhibitor: A qHTS for Small Molecule Inhibitors of Shiga Toxin. Vero cells, Shiga toxin protein synthesis inhibition reporter. inhibition, % at 38.7 µM. 290,000 compounds, 9.2% hits. AID 2315, 2010; in the data active = inhibition mostly above about 28%, no sharp cut-off; inactive = mostly below about 43%; also: 0% is about no effect
Pf growth 48h: Primary qHTS for delayed death inhibitors of the malarial parasite plastid, 48 hour incubation; AID 504832, 2011; 310,000 compounds, 5.9% hits; Potency, µM (top dose mostly 28.7 µM), for the others: at the top dose activity change, negative = inhibition, most hits filed as inhibitors; P. falciparum luciferase growth in erythrocytes, 48 h; also: potency is read from the fitted curve at half-maximal effect; % is scaled to controls: 0 for no effect and ±100 for the full control effect
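Compounds are pin-transferred into medium, infected erythrocytes (2% hematocrit, 0.1% parasitemia final) are added, and plates sit one parasite generation at 37 C in 5% CO2. Detection reagent is then added and luminescence measured.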
CHX counter: Cycloheximide Counterscreen for Small Molecule Inhibitors of Shiga Toxin; cell reporter, cycloheximide protein synthesis inhibition counterscreen; 300,000 compounds, 12% hits; AID 2314, 2010; max response, %; in the data active = max response mostly above about 13%, no sharp cut-off; inactive = mostly below about 14%; also: read at 38.3 µM for the half of the compounds with a filed dose; 0% is about no effect
Pf growth 96h: Primary qHTS for delayed death inhibitors of the malarial parasite plastid, 96 hour incubation. P. falciparum luciferase reporter growth, 96 h. Potency, µM (series often up to 28.7 µM), inactives show at the top dose activity change, negative = inhibition, usual class: inhibitors. 320,000 compounds, 6.9% hits; also: potency is read from the fitted curve at half-maximal effect; % is scaled to controls: 0 for no effect and ±100 for the full control effect
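Cell-based qHTS: luciferase-tagged P. falciparum in erythrocytes (2% hematocrit, 0.05% parasitemia final) incubated with compounds for 96 hours, 37 C, 5% CO2; luciferase detection reagent then added and luminescence measured.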
Sm TGR inh: qHTS Assay for the Inhibitors of Schistosoma Mansoni Peroxiredoxins | Schistosoma mansoni thioredoxin glutathione reductase (TGR), Q962Y6 | purified TGR, DTNB reduction, TNB absorbance 405 nm | Potency, µM (highest dose often 114 µM), without a hit: top-dose activity change, negative = inhibition, actives largely listed as inhibitors | 360,000 compounds, 3% hits; also: potency is read from the fitted curve at half-maximal effect; % is scaled to controls: 0 for no effect and ±100 for the full control effect; nearly all actives have a fitted effect of over 60% in size
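Kinetic colorimetric format: TGR-catalysed, NADPH-driven DTNB reduction monitored via TNB absorbance. Enzyme dispensed at 20 nM; compound exposure 15 min at room temperature before reaction start.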
NS1 function inh: qHTS Assay for Inhibitors of Influenza NS1 Protein Function; Potency, µM (highest dose often 46.1 µM), inactives show top-dose activity, positive = more growth; 270,000 compounds, 0.4% hits; AID 2326, 2010; calls by dose curve; also: potency is read from the fitted curve at half-maximal effect; actives are rising curves; nearly all actives have a fitted effect of over 50% in size
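In this qHTS, NS1 from influenza A is expressed in budding yeast, where it slows growth. Cells are switched from glucose to 2% galactose medium (pH 6.0, -URA), treated with compound, and growth recovery is read at OD600.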
* = called active by the depositor; i = inactive; ? = inconclusive; nt = no result given; + = active, no number; [ ] = another dose, or the depositor's remark. Unless noted, calls follow the shape of the dose curve; as a rule, active = well fitted curve in the direction sought with a large enough effect; inconclusive = small, poorly fitted or top-dose-only effect, or another doubt; inactive = no such curve, though single readings can be large; an effect the other way counts as inactive or inconclusive.

SMILES	Shiga inhibitor	Pf growth 48h	CHX counter	Pf growth 96h	Sm TGR inh	NS1 function inh
O=S(=O)(Nc1nc2ccccc2nc1N1CCN(c2ccccn2)CC1)c1ccc(Cl)cc1	38	43%	15*	nt	1%	-48%
COc1cc(C(=O)Nc2ccc(C(=O)O)cc2)ccc1OC(C)=O	-6	21%	-1	2.3µM*	-1%	nt
CCOC(=O)c1c(C)[nH]c(C(=O)OCC(=O)Nc2ccc(OCC)cc2)c1C	7	37%	6	nt	2%	5%
COc1ccc2cc(OCC(=O)NNC(=O)Nc3ccc(C(C)=O)cc3)ccc2c1	48	-4%	21*	22%	-18%	-6%
COC(=O)CNC(c1ccccc1)c1cc(Br)ccc1NC(C)=O (centres undefined)	-3	3%	-5	0%	nt	-2%
CC(=O)C1=C(C)Nc2ncnn2C1c1ccccc1Cl (centres undefined)	-8	12%	-1	0.52µM*	7%	-1%
NC1=NC(=O)/C(=C\c2ccc(-c3ccc(Cl)cc3)o2)S1	30*	-9%	13*	5%	-24%	0%
COc1ccc(CCNC(=O)c2cnc3sc(N4CCC(C)CC4)nn3c2=O)cc1OC	nt	nt	nt	nt	9%	nt
O=C(O)CCn1cnc2onc(-c3ccccc3Cl)c2c1=O	nt	nt	nt	nt	-9%	nt
Cc1nn(CC(O)c2ccccc2)c(C)c1Br (centres undefined)	-11	nt	13	-15%	0%	10%
Fc1ccccc1CNCc1ccc2c(c1)OCO2	22	5%	19*	?	-2%	14%
O=C(COC(=O)Cn1cnc2ccccc21)Nc1ccc2c(c1)C(=O)c1ccccc1C2=O	18*	154%	67*	298%	4%	10%
CC(=O)Nc1cccc(NC(=O)c2cc(C)on2)c1	53*	96%	21*	i	-35%	-7%
COc1ccc(CCN2CC(C(=O)N(C)Cc3ccc(C)o3)CCC2=O)cc1 (centres undefined)	74*	7%	38*	32%	0%	-3%
Cc1ccc(OCc2nnc(SCc3ccc(C#N)cc3)n2-c2ccc(C)cc2)cc1	-9	13µM*	1	nt	6%	5%
Cc1cnc(C(=O)OCC(=O)N(Cc2ccccc2)C(C)C)cn1	14	0%	1	30%	6%	-1%
COc1cccc(NC(=O)/C(C#N)=C\c2cn(Cc3ccc(C)cc3)c3ccccc23)c1	nt	nt	nt	nt	-1%	nt
CC(C)(C)NC(=O)CSc1nc2ccc(NC(=O)CSc3nnc(N)s3)cc2s1	-17	-13%	-7	?	-10%	13%
O=C(CCc1nnc2n(CCc3ccccc3)c(=O)c3ccccc3n12)NCCCN1CCCCC1	17	-18%	-1	3.7µM*	4%	1%
Cc1cc2ccccc2n1CCNC(=O)c1ccccc1F	nt	nt	nt	nt	-2%	nt
Oc1oc(-c2ccccc2Br)nc1C=Nc1ccc(Br)cn1	26	1%	17	0%	3%	nt
Cc1ccc(S(=O)(=O)N2c3ccccc3OCC2C(C)(C)C)cc1 (centres undefined)	-3	9.3µM*	-2	?	-3%	-38%
O=C(O)c1ccc(C(=O)O)c(C(=O)O)c1.[NH-][C@@H]1CCCC[C@@H]1[NH-].[Pt]	nt	nt	nt	nt	nt	-16%
Cc1cc(C)nc(SCC(=O)N/N=C\C(Br)=C\c2ccccc2)n1	-7	1%	5	9%	-3%	0%
C=CCN(c1ccccc1Cl)S(=O)(=O)c1cccc(C(=O)OCC(=O)N(C)C2CCS(=O)(=O)C2)c1 (centres undefined)	-6	-30%	-10	-7%[5.75 µM]	-6%	nt
SMILES	Shiga inhibitor	Pf growth 48h	CHX counter	Pf growth 96h	Sm TGR inh	NS1 function inh
COc1ccc(C(C)=O)c(Oc2ccc(S(=O)(=O)N3CCOCC3)cn2)c1	nt	8.3µM*	nt	?	-5%	nt
C/C(=N/NC(=O)c1cc(-c2ccccc2)nc2c(Cl)cccc12)c1cccnc1	-12	?	-3	10µM*	-19%	9%
CSc1n[nH]c(-c2sccc2OCc2ccc(C)cc2)n1	-2	?	-1	4.1µM*	-7%	-67%
CCc1cccc(N2C(=O)N(Cc3c(F)cccc3Cl)c3ccccc3S2(=O)=O)c1	nt	nt	nt	nt	0%	nt
COc1ccc(NC(=O)c2cc(C(C)C)on2)c(OC)c1	114*	225%	53*	?	11%	-14%
CN1C(=O)NC(c2ccc(O)cc2)C(C(=O)c2cccs2)C1(O)C(F)(F)F (centres undefined)	111*	?	34	?	?	-10%
CC1=CC(=O)C(C(C)C)=C/C1=N/OC(=O)c1cccc([N+](=O)[O-])c1	-9	nt	9	?	45µM*	-69%
CCOc1c(C)cnc2c1c(=O)n(Cc1c(F)cccc1Cl)c(=O)n2C	2	-11%	-3	-1%	-5%	-14%
C[C@]12CCC(=O)C=C1CCC1C2C(=O)C[C@]2(C)C1CC[C@]2(O)C(=O)CO (some centres undefined)	nt	-6%	nt	2%	nt	nt
CC(C)CN1CCN(C2CCN(C(C)C)CC2)C(CCO)C1 (centres undefined)	-8	?	-1	16%	1%	-2%
CCc1ccc(C(=O)CCC2CCCCC2=O)cc1 (centres undefined)	96*	nt	36*	29%	-29%	6%
CC1=CN2C(=N)/C(=C\c3cn(CCCOc4ccccc4)c4ccccc34)C(=O)N=C2S1	10	-72%	12*	?	-2%	9%
O=C(NCCCN1CCCC1=O)c1ccc(NS(=O)(=O)c2cccc([N+](=O)[O-])c2)cc1	nt	0%	nt	4%	12%	nt
C/C(=C\C(=S)Nc1ccccc1)Nc1cccc2ccccc12	68*	-8%	41*	14%	-13%	3%
CCn1c2ccccc2c2cc(N=C3SC(CC(=O)Nc4ccccc4OC)C(=O)N3CCOC)ccc21 (centres undefined)	-10	9.3µM*	-2	?	-7%	?
O=C(NCc1ccco1)c1cccc(S(=O)(=O)N2CCCCC2)c1	24	?	-1	nt	25µM*	-3%
CCSc1nn(CC(=O)Nc2cccc(CC)c2)c(N)c1S(=O)(=O)c1ccccc1	nt	nt	nt	nt	2%	nt
Clc1cccc(Cl)c1C1Nc2cccc3cccc(c23)N1	5	?	3	6%	3.2µM*	-8%
COc1ccc(C(=O)Nc2ccccc2C(=O)N2CCCCCC2)cc1	24	-17%	-2	-6%	-10%	-5%
CCOc1ccc(C(=O)NCC2OCCc3ccccc32)cc1 (centres undefined)	+	28%	25*	13%	4%	-4%
O=C(CCCOc1ccc(Cl)cc1)NCC1CCCO1 (centres undefined)	9	5%	4	15%	-12%	3%
C/C(=N\NC(=O)C(C)Oc1ccc([N+](=O)[O-])cc1)c1ccccn1 (centres undefined)	-7	?	-3	2.1µM*	6%	-1%
Cn1nnc2cc(C(=O)Nc3ccc4ccccc4c3)ccc21	108*	77%	36*	20%	nt	0%

Assay outcomes: PubChem, National Center for Advancing Translational Sciences (NCATS)
